We go through eight compounds from PubChem BioAssay (NCI).

Where “and” joins values, the source holds several entries; their conditions need not be identical. Equal values may be shown once. About 83,000 compounds went through this panel and 20% of them were active in at least one assay; those are over-represented in the sample as a whole.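 Activity criterion: percent growth below 10, measured after cells in 96-well plates were exposed to a single compound concentration for 48 hours.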 Values without a mark were called inactive. Calls of active or inactive are those of the source.

Holding throughout (test): NCI-60 one-dose screen, 48 h (100 = growth as untreated, 0 = no growth, -100 = all killed)
Conditions in all cases: 10 µM unless noted

The test system of test [1] is NCI-H23 lung.
The subject of test [2] is NCI-H226 lung.
For test [3], the system named is NCI-H322M lung.
Test [4] deals with HOP-62 NSCLC.
Test [5] concerns NCI-H460 lung.
For test [6], the system named is HOP-92 NSCLC.
Test [7] concerns NCI-H522 lung.
Test [8] relates to A549/ATCC NSCLC.
Test [9] has as its system 786-0 renal.
Test [10] concerns DU-145 prostate.
The test system of test [11] is K-562 leukemia.
Test [12] has as its system MALME-3M melanoma.
In test [13] the test system is MDA-MB-231 breast.
The test system of test [14] is RXF 393 renal.
Test [15] concerns SF-268 CNS.
Test [16] concerns SF-295 CNS.
Test [17] deals with SF-539 CNS.
Test [18] deals with UACC-257 melanoma.
The subject of test [19] is M14 melanoma.
Test [20] relates to COLO 205 colon.

On to `CCCc1cc(C(N)=S)ccn1`, for which the growth in [1] was 108%; in [2], 100%; in [3], 101%; in test [4], 106%; in test [5], 111%; in test [6], 95.1%. For the same compound, the growth is 93.6% in [7]; 103% in [8]; 95.6% in test [9]; 109% in test [10]; 95.3% in test [11]; 93.7% in test [12]. Also, the growth in [13] was 115%; in test [14], 111%; in [15], 114%; in test [16], 99.1%; in test [17] it was 100%; in test [18], 112%. In [19], the growth is 102%.

For `CC(=O)N1N=C(c2ccc(Nc3nc(Nc4ccc(F)cc4)nc(Nc4ccc(Cl)cc4)n3)cc2)CC1c1ccc(N(C)C)cc1` (configuration not stated), the growth is 52.2% in test [1]; 42.3% in test [2]; 79.6% in [3]; 109% and 58.6% in test [4]; 44.9% in test [5]; 22.5% in test [6]. Also, the growth in test [7] is 47.8%; in [8], 30.3%; in [9], 113% and 44.1%; in test [20], 51.2%; in [10], 5.71% (active); in [11], 23.8%. Further, the growth was 62.7% in [12]; 51% in [13]; 68.8% in test [15]; 1.56% (active) in test [16]; 67.9% in test [17]; 46.8% in test [18]. For the same compound, the growth in test [19] is 41.4%.

On to `O=C(CCl)n1nnnc1Cc1ccccc1`, for which the growth is 102% in test [1]; 104% in [2]; 102% in [3]; 90.2% in [4]; 108% in test [5]; 102% in test [6]. Also, the growth in test [7] was 90.8%; in test [8], 92.2%; in [9], 95%; in test [10] it was 110%; in [11], 83.4%; in test [12] it was 106%. Besides, the growth in test [13] is 92.9%; in test [14], 112%; in test [15] it was 106%; in test [16] it was 90.7%; in test [17], 92.2%; in [18], 88.7%. Further, the growth in [19] was 98.6%.

For `CC12OC(CC(O)C1O)n1c3ccccc3c3c4c(c5c6ccccc6n2c5c31)C(=O)N(CCN1CCOCC1)C4=O` (configuration not stated), the growth in [1] was -6.63% (active); in test [2] it was -35.6% (active); in test [3], 14.5%; in test [4], -11.7% (active); in test [5], -12.5% (active); in test [6], 19.6%. Further, the growth was -16.3% (active) in test [7]; -31.8% (active) in test [8]; 1.94% (active) in test [9]; 3.22% (active) in test [10]; 7.56% (active) in test [11]; -18% (active) in test [12]. The growth in test [13] was 44.2%; in test [14], -6.91% (active); in [15], 17.9%; in test [16] it was -14.5% (active); in test [17], 6.03% (active); in [18], 14.7%. The growth in [19] is -3.54% (active).

Turning to `Cc1nc2sc(C(=O)Nc3cccc4ncccc34)c(N)c2cc1C(C)O` (configuration not stated), the growth in test [1] is 80.4%; in [2], 85.1%; in test [3], 79.7%; in test [4] it was 68.1%; in test [5] it was 80.9%; in test [6], 70.5%. For the same compound, the growth is 34.7% in [7]; 81.3% in test [8]; 86.2% in [9]; 109% in test [10]; 28.8% in test [11]; 74.5% in test [12]. For the same compound, the growth in test [13] was 76.1%; in [14], 70.1%; in [15] it was 87.7%; in test [16], 59.8%; in test [17], 82.4%; in [18] it was 75.9%. The growth in test [19] is 62%.

As for `Cc1ccc(-c2nc3nc(-c4ccccc4)nc(N4CCN(S(=O)(=O)c5ccccc5)CC4)c3o2)cc1`, the growth in test [1] is 88.3%; in [2], 76.5%; in test [3] it was 101%; in test [4] it was 72.3%; in [5], 73.3%; in test [6], 95.1%. Moreover, the growth was 72.9% in [7]; 91.5% in [8]; 61% in test [9]; 96.6% in [10]; 97.7% in test [11]; 84.2% in test [12]. Further, the growth was 72.4% in [13]; 66.3% in [14]; 66.8% in test [15]; 74.7% in [16]; 52.5% in test [17]; 99% in test [18]. Besides, the growth in test [19] was 96.7%.

As to `O=C1C(Nc2ccc(Cl)cc2)=C(I)C(=O)c2ncccc21`, the growth in test [1] is 9.7% (active); in test [2] it was 88.4%; in test [3] it was 64.3%; in [4] it was 48.1%; in test [5], 17.5%; in [6], -90.4% (active). Moreover, the growth in [7] was -58.7% (active); in [8], 35.5%; in test [9], 26.1%; in [10], 13.6%; in test [11] it was 8.51% (active); in [12], -46.5% (active). For the same compound, the growth is -46.4% (active) in test [13]; 41.7% in test [14]; 28.9% in [15]; 75.2% in test [16]; 7.82% (active) in test [17]; 40.2% in test [18]. Moreover, in test [19], the growth is -3.93% (active).

Consider `Cc1ccc(Nc2nc(-c3cc(O)c(C)c(C)c3O)cs2)cc1`, for which the growth in test [1] was 90.4%; in test [2], 90.2%; in [3], 102%; in test [4], 99.9%; in test [5], 104%; in test [6], 98.2%. The growth was 65.8% in [7]; 88.1% in [8]; 118% in [9]; 97.3% in test [10]; 66.5% in test [11]; 109% in test [12]. The growth is 104% in test [13]; 99.3% in [14]; 92.3% in test [15]; 101% in test [16]; 96.6% in test [17]; 104% in [18]. The growth in test [19] is 96.6%.
